# Measured values reported in PubChem BioAssay (NCATS).
# Inconclusive results are not listed. A number with no mark means an inactive call. Calls of active or inactive are those of the source. Calls follow the shape of the dose curve; as a rule, active = well fitted cell-killing curve with a large enough effect; inconclusive = small, poorly fitted or top-dose-only effect, or effect the other way; inactive = no such curve, though single readings can be large or run the other way.
# Test: Quantitative High-Throughput drug screen in 47 multiple myeloma cell lines against the NCATS MIPE library collection: KMS28PE_JCRB cell viability assay (AID 1918983); also: nearly all actives have a fitted effect of over 35% in size
# Conditions: KMS28PE multiple myeloma viability, CellTiter-Glo ATP, 48 h; series mostly up to 45.8 µM; viability, % of DMSO control: at the top concentration
# Method in brief: (§1)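 Cells were exposed to library compounds for 48 hours, after which ATP was measured by CellTiter-Glo. Signal was taken as median relative luminescence units.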
# Potency is read from the fitted curve at half-maximal effect.
Structure (SMILES),"viability, % of DMSO control [%]",Potency
CC(=O)OCC1=C(C(=O)O)N2C(=O)[C@@H](N)[C@@H]2SC1,143,–
Cc1c(C(=O)c2cccc3ccccc23)c2cccc3c2n1[C@H](CN1CCOCC1)CO3,–,26.4 µM (active)
COC1=C[C@@H]2[C@@H]3Cc4ccc(OC)c(O)c4[C@]2(CCN3C)CC1=O,143,–
CC(C)[C@H]1C(=O)N[C@H](CO)Cc2c[nH]c3cccc(c23)N1C,–,0.264 µM (active)
COc1cc([C@@H]2c3cc4c(cc3[C@@H](O)C3COC(=O)C32)OCO4)cc(OC)c1O (stereo partly drawn),–,0.0418 µM (active)
CC(=O)O[C@@]12CO[C@H]1C[C@H](O)[C@@]1(C)C(=O)[C@H](O)C3=C(C)[C@@H](O)C[C@@](O)([C@@H](OC(=O)c4ccccc4)[C@@H]21)C3(C)C,–,2.64 µM (active)
C=C[C@@H]1CN2CCC1C[C@@H]2[C@@H](O)c1ccnc2ccccc12 (stereo partly drawn),–,18.7 µM (active)
C[C@]12CC[C@H]3[C@@H](CCC4=CC(=O)CC[C@@]43C)[C@H]1CC[C@H]2OC(=O)CCC1CCCC1,134,–
COc1ccc2c(c1)CN(C)CC2c1ccc(Cl)c(Cl)c1 (stereo not drawn),–,18.7 µM (active)
O=C(NCC1CCOCC1)c1cnc(Nc2ccc(Cl)cc2Cl)nc1C(F)(F)F,101,–
CCNC(=O)C[C@@H]1N=C(c2ccc(Cl)cc2)c2cc(OC)ccc2-n2c(C)nnc21,–,0.264 µM (active)
Cc1ccccc1-n1c(Cn2cnc3c(N)ncnc32)nc2cccc(C)c2c1=O,–,0.296 µM (active)
CN[C@@H]1Cc2cccc3[nH]c(=O)n(c23)C1,102,–
CC(C)N[C@@H]1CCn2c(=O)[nH]c3cccc(c32)[C@@H]1O,–,20.9 µM (active)
COc1ccc(N(C(=O)Oc2c(C)cccc2C)c2ccnc(Nc3ccc(N4CCN(C)CC4)cc3)n2)c(OC)c1,–,18.7 µM (active)
CCNC(=O)CC1N=C(c2ccc(Cl)cc2)c2cc(OC)ccc2-n2c(C)nnc21 (stereo not drawn),–,20.9 µM (active)
C[C@]12CC[C@H]3[C@@H](CCC4=CC(=O)CC[C@@]43C)[C@H]1CC[C@H]2O,141,–
Cc1ccccc1-n1c(Cn2ncc3c(N)ncnc32)nc2cccc(C)c2c1=O,–,9.35 µM (active)
C[C@]12COC(=O)C[C@@H]1CC[C@@H]1[C@H]2CC[C@@]2(C)[C@H]1CC[C@]2(C)O,123,–
C=CCON=C(C[C@H]1O[C@@H]2O[C@]3(C)CC[C@@H]4[C@H](C)CC[C@@H]([C@H]1C)[C@@]24OO3)[C@H]1O[C@@H]2O[C@]3(C)CC[C@H]4[C@H](C)CC[C@@H]([C@@H]1C)[C@@]24OO3,–,0.264 µM (active)
c1cc2c(cc1[C@H]1OC[C@H]3[C@H]1CO[C@H]3c1ccc3c(c1)OCO3)OCO2,155,–
CC(C)(O)C(=O)Nc1ccc([N+](=O)[O-])c(C(F)(F)F)c1,149,–
Clc1ccccc1C(c1ccccc1)(c1ccccc1)n1cccn1,–,11.8 µM (active)
Cc1c(C(=O)Nc2cccc(C(F)(F)F)c2)cc(-c2ccccc2)n1CCCN1CCOCC1,–,16.6 µM (active)
N#C[C@H](O[C@@H]1O[C@H](CO[C@@H]2O[C@H](CO)[C@H](O)[C@H](O)[C@H]2O)[C@H](O)[C@H](O)[C@H]1O)c1ccccc1,–,23.5 µM (active)
CCOP(=O)(OCC)C(C)NC(=O)N(CCCl)N=O (stereo not drawn),129,–
CC[C@H]1C=CC=CC[C@@H](C)[C@H](O)[C@@](C)(O)C(=O)[C@@H](C)[C@H](O)[C@@H](C)C(=O)[C@@H](C)[C@H](O)[C@@H](C)C=CC(=O)O[C@@H]2[C@@H](C)[C@H](CC1)O[C@]1(CC[C@H](C)[C@H](C[C@@H](C)O)O1)[C@H]2C,–,20.9 µM (active)
COC[C@H]1OC(=O)c2coc3c2[C@@]1(C)C1=C(C3=O)[C@@H]2CC[C@H](O)[C@@]2(C)C[C@@H]1OC(C)=O,–,1.32 µM (active)

# Test: Quantitative High-Throughput drug screen in 47 multiple myeloma cell lines against the NCATS MIPE library collection: L363_DSMZ cell viability assay (AID 1918984); also: nearly all actives have a fitted effect of over 40% in size
# Conditions: L363 myeloma viability, CellTiter-Glo ATP luminescence, 48 h; series mostly up to 45.8 µM; viability (% of control): at the top concentration
# Method in brief: as §1
Structure (SMILES),Potency,viability (% of control) [%]
Cc1c(C(=O)c2cccc3ccccc23)c2cccc3c2n1[C@H](CN1CCOCC1)CO3,3.72 µM (active),–
COC1=C[C@@H]2[C@@H]3Cc4ccc(OC)c(O)c4[C@]2(CCN3C)CC1=O,2.96 µM (active),–
CC(C)[C@H]1C(=O)N[C@H](CO)Cc2c[nH]c3cccc(c23)N1C,–,63.1
COc1cc([C@@H]2c3cc4c(cc3[C@@H](O)C3COC(=O)C32)OCO4)cc(OC)c1O (stereo partly drawn),0.0132 µM (active),–
C[C@]12CC[C@H]3[C@@H](CCC4=CC(=O)CC[C@@]43C)[C@H]1CC[C@H]2OC(=O)CCC1CCCC1,–,86.7
COc1ccc2c(c1)CN(C)CC2c1ccc(Cl)c(Cl)c1 (stereo not drawn),13.2 µM (active),–
CC(C)N[C@@H]1CCn2c(=O)[nH]c3cccc(c32)[C@@H]1O,3.32 µM (active),–
O=C(N[C@@H](COc1ccc2[nH]c(=O)[nH]c2c1)c1ccccc1)c1cccn(Cc2ccc(F)c(F)c2)c1=O,18.7 µM (active),–
Cc1ccccc1-n1c(Cn2ncc3c(N)ncnc32)nc2cccc(C)c2c1=O,0.0743 µM (active),–
C[C@]12COC(=O)C[C@@H]1CC[C@@H]1[C@H]2CC[C@@]2(C)[C@H]1CC[C@]2(C)O,–,102
COc1ccc(C(=O)c2c(C)n(CCN3CCOCC3)c3cc(I)ccc23)cc1,8.33 µM (active),–
Cc1c(C(=O)Nc2cccc(C(F)(F)F)c2)cc(-c2ccccc2)n1CCCN1CCOCC1,5.9 µM (active),–
CCOP(=O)(OCC)C(C)NC(=O)N(CCCl)N=O (stereo not drawn),–,115
CC[C@H]1C=CC=CC[C@@H](C)[C@H](O)[C@@](C)(O)C(=O)[C@@H](C)[C@H](O)[C@@H](C)C(=O)[C@@H](C)[C@H](O)[C@@H](C)C=CC(=O)O[C@@H]2[C@@H](C)[C@H](CC1)O[C@]1(CC[C@H](C)[C@H](C[C@@H](C)O)O1)[C@H]2C,0.001 µM (active),–
COC[C@H]1OC(=O)c2coc3c2[C@@]1(C)C1=C(C3=O)[C@@H]2CC[C@H](O)[C@@]2(C)C[C@@H]1OC(C)=O,2.35 µM (active),–
